# Measurements taken from PubChem BioAssay (EPA / NIEHS).
# Results filed as inconclusive are left out. Active and inactive are the calls of the source. How the source made its calls, unless noted: active means hit-call score of the fitted dose curve at least 0.9, where 1 is the maximum; inconclusive means response in the unintended direction; inactive means score below 0.9.
# Columns and labels:
# [1] = molecular target: Nuclear receptor subfamily 1 group I member 2 (Mus musculus) (UniProt O54915); test: ATG_mPXR_XSP2: Attagene TRANS-FACTORIAL Multi-Species (XSP1) HepG2 Assay for mouse Pregnane X Receptor (PXR) (AID 2283831)
# Procedure, shortened: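 HepG2 cells transiently transfected with GAL4-UAS reporter units expressing chimeric NR-GAL4 proteins; reporter mRNA measured 24 h after dosing by RT-PCR with 6-FAM labelling and capillary electrophoresis, gain of signal relative to DMSO.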
# [2] = molecular target: zebrafish Thyroid Hormone Receptor alpha (TRa), thraa (gene 30670) (UniProt Q98867); test: ATG_zfTRa_XSP2: Attagene TRANS-FACTORIAL Multi-Species (XSP1) HepG2 Assay for zebrafish Thyroid Hormone Receptor alpha (TRa) (AID 2283832);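 further: actives raise zebrafish TRa-Gal4 reporter transcript above DMSO baseline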
# Procedure, shortened: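 HepG2, transient MRTU transfection, exogenous NR-Gal4 chimeras; 24 h dosing; mRNA readout via RT-PCR/CE fluorescence; positive direction vs DMSO.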
# [3] = system: zebrafish Peroxisome Proliferator-activated Receptor gamma (PPARg), gene 557037; test: ATG_zfPPARg_XSP2: Attagene TRANS-FACTORIAL Multi-Species (XSP2) HepG2 Assay for zebrafish Peroxisome Proliferator-activated Receptor gamma (PPARg) (AID 2283833);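 further: actives increase reporter signal over DMSO so AC50 reflects activation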
# Procedure, shortened: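 HepG2 cells transiently transfected with GAL4-UAS reporter units expressing a zebrafish PPARg–GAL4 chimera; compound exposure 24 h. Reporter mRNA quantified by RT-PCR with fluorescent labelling and capillary electrophoresis; gain of signal fitted relative to DMSO baseline.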
# [4] = ATG_M_61_XSP2: Attagene TRANS-FACTORIAL Multi-Species (XSP2) HepG2 Assay for M61 Transcription Factor (Internal Marker) (AID 2283835; active means hit-call score of the fitted dose curve at least 0.9, where 1 is the maximum; inactive means score below 0.9;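 further: reporter mRNA of an internal background marker read by RT-PCR and capillary electrophoresis; active means a rise in signal above the DMSO baseline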)
# Procedure, shortened: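 Signal was mRNA induction detected as fluorescence after RT-PCR and capillary electrophoresis, analysed in the gain direction with DMSO as baseline. HepG2 cells transiently carrying reporter constructs received chemicals for 24 h.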
# [5] = molecular target: human Thyroid hormone Receptor beta (TRb), THRB (gene 7068) (UniProt P10828); test: ATG_hTRb_XSP2: Attagene TRANS-FACTORIAL Multi-Species (XSP2) HepG2 Assay for human Thyroid hormone Receptor beta (TRb) (AID 2283840);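 further: actives raise reporter mRNA so potency reflects agonist-like gain of signal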
# Procedure, shortened: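 HepG2 cells were transiently transfected with GAL4-UAS multiplexed reporter units expressing chimeric NR-Gal4 proteins, dosed 24 h; reporter mRNA was quantified by RT-PCR, fluorescent labeling, HpaI digestion and capillary electrophoresis, fitted for gain of signal versus DMSO.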
# [6] = system: Sodium/Iodide Symporter (NIS), SLC5A5 (gene 6528); test: CPHEA_Stoker_NIS_Inhibition_RAIU: CPHEA's Radioactive Iodide Uptake (RAIU) Assay for Sodium/Iodide Symporter (NIS) Inhibition, Stoker and Laws Labs (AID 2283841)
# Procedure, shortened: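 Iodide uptake through human NIS is measured in an engineered HEK293T line. Cells take up 125I (329pM final) for 2 hours at room temperature alongside chemicals at 0.001–100uM. Retained radioactivity is counted, and the signal is expressed against DMSO controls.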
# [7] = CPHEA_Stoker_NIS_Cytotoxicity: Cytotoxicity Assessment for CPHEA's Radioactive Iodide Uptake (RAIU) Assay for Sodium/Iodide Symporter (NIS) Inhibition, Stoker and Laws Labs (AID 2283897)
# Procedure, shortened: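 ATP luminescence (Cell Titer Glo) measured viability, with loss of signal normalized to DMSO controls. Cells: hNIS-HEK293T-EPA, seeded 40 hours prior. Dosing: 0.001–100uM, 2 hours, room temperature, uptake buffer pH 7.4.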
# [8] = CCTE_Deisenroth_5AR_NBTE_donor: CCTE's 5alpha-reductase NanoBRET Target Engagement Assay […], Deisenroth Lab (AID 2284319; active means hit-call score of the fitted dose curve at least 0.9, where 1 is the maximum; inactive means score below 0.9); conditions: actives raise or lower the signal
# Procedure, shortened: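 SRD5A2-NanoLuc, HEK293T, 20 h expression. Chemical 10 nM - 29.9 uM, 8 conc, duplicate; 3 h preincubation + 2 h testosterone tracer. Nano-Glo substrate plus extracellular NanoLuc inhibitor; donor lum 460 nm. DMSO baseline, bidirectional fit.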
# [9] = CCTE_Deisenroth_5AR_NBTE_acceptor: CCTE's 5alpha-reductase NanoBRET Target Engagement Assay - Autofluorescence Screen, Deisenroth Lab (AID 2284321; active means hit-call score of the fitted dose curve at least 0.9, where 1 is the maximum; inactive means score below 0.9;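 further: compound fluorescence in the acceptor channel under 460 nm excitation flags autofluorescence artifacts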); conditions: actives raise or lower the signal
# Procedure, shortened: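 HEK293T cell-based NanoBRET assay read 5 h after dosing; this acceptor channel serves as an autofluorescence artifact screen. Chemicals at nominal 100 uM were scanned in three independent runs (n=3), excitation 460 nm. Fitting was bidirectional versus DMSO baseline.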
# SRD5A2 (gene 6716) = test: CCTE_Deisenroth_5AR_NBTE_ratio: CCTE's 5alpha-reductase NanoBRET Target Engagement Assay - Ratio, Deisenroth Lab (AID 2284322; active means hit-call score of the fitted dose curve at least 0.9, where 1 is the maximum; inactive means score below 0.9); conditions: actives raise or lower the signal
# Procedure, shortened: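 HEK293T cells transiently expressing an SRD5A2-NanoLuc fusion (20 h post-transfection) were exposed to test chemical (10 nM - 29.9 uM, 8 points) for 3 h, then testosterone tracer for a further 2 h. Acceptor/donor BRET ratio was fitted bidirectionally against DMSO baseline.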
# [10] = molecular target: rat Neonicotinoid receptor (NNR), Chrna7 (gene 25302) (UniProt Q05941); test: NVS_LGIC_rNNR_BungSens: NovaScreen (NVS) Ligand-Gated Ion Channel Assay for rat Neonicotinoid receptor (NNR) (AID 2283315)
# Procedure, shortened: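 Rat cortical membrane preparation incubated 2.5 h with tritiated or iodinated radioligand and test chemical. Bound radioactivity was filtered and counted by scintillation, and displacement was analysed against DMSO.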
# [11] = molecular target: Sodium channel protein type 1 subunit alpha (Rattus norvegicus) (UniProt P04774); test: NVS_IC_rNaCh_site2: NovaScreen (NVS) Ion Channel Assay for rat Sodium Channel, Site 2 (NaCh) (AID 2283322);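 further: hit means loss of radioligand binding signal relative to DMSO so AC50 marks displacement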
# Procedure, shortened: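 Initial duplicate single-point testing at 25 uM, followed by concentration-response runs for actives. Binding of radioligand to rat forebrain membranes quantified after 1 h via filter-based radiodetection.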
# PGR (gene 5241) = PGR (gene 5241) (UniProt P06401); test: NVS_NR_hPR: NovaScreen (NVS) Nuclear Receptor Binding Assay for human Progestron Receptor (PR) (AID 2283360);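 further: active means loss of bound radioligand signal versus DMSO baseline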
# Procedure, shortened: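 T47D lysate; tritiated or iodinated radioligand; scintillation count at 18 h. DMSO = negative control/baseline. Primary: 25 uM, duplicate. Secondary: concentration series for actives.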
# [12] = molecular target: D(1A) dopamine receptor (Homo sapiens) (UniProt P21728); test: NVS_GPCR_hDRD1: NovaScreen (NVS) G Protein-Coupled Receptor Assay for human Dopamine Receptor D1 (DRD1) (AID 2283269)
# Procedure, shortened: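 HEK293-derived receptor preparation; radioligand competitive displacement; 1 h; filtration + scintillation counting. DMSO = negative control/baseline. Primary: 25 uM, duplicate; secondary: concentration–response for actives.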
# [13] = molecular target: human Neurokinin, NK2 Receptor, TACR2 (gene 6865) (UniProt P21452); test: NVS_GPCR_hNK2: NovaScreen (NVS) G Protein-Coupled Receptor Assay for human Neurokinin, NK2 Receptor (AID 2283278);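 further: actives reduce bound radioligand signal relative to DMSO baseline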
# Procedure, shortened: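 Filter-based scintillation counting measured radioligand bound to receptor extracted from CHO cells, 4 hours after compound addition. Chemicals screened first at 25 uM in duplicate, with actives retested in concentration series relative to DMSO.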
# [14] = molecular target: human Opioid Receptor Mu (Opiate Mu), OPRM1 (gene 4988) (UniProt P35372); test: NVS_GPCR_hOpiate_mu: NovaScreen (NVS) G Protein-Coupled Receptor Assay for human Opioid Receptor Mu (Opiate Mu) (AID 2283290);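 further: hits lower bound tracer signal versus DMSO meaning displacement of the ligand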
# Procedure, shortened: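 CHO-derived receptor protein, cell-free; radioligand displacement, filtration + scintillation counting, read at 2.5 h. DMSO = negative control/baseline. Primary: 25 uM single conc, duplicate; secondary: concentration series.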
# [15] = TAMU_HCS_1.5hr_SingleDonor1434_Cytotoxicity: Cytotoxicity Assessment using High-content Screening (HCS) Fluorescent Imaging for the Texas A&M University (TAMU) 1.5-hr Human Induced Pluripotent Stem Cell (iPSC)-derived Cardiotoxicity Assay (AID 2284234)
# Procedure, shortened: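 Nuclear counts from Hoechst 33342 imaging define cytotoxicity here, with EC10 (10% cell-count loss relative to DMSO) as point of departure. iPSC cardiomyocytes received 0.2-100 uM test chemical in 0.5% DMSO for 1.5 h at 37 C.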
# [16] = molecular target: human Matrix Metalloproteinase-9 (MMP9), MMP9 (gene 4318) (UniProt P14780); test: NVS_ENZ_hMMP9: NovaScreen (NVS) Enzymatic Assay for human Matrix Metalloproteinase-9 (MMP9) (AID 2283190);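 further: cell-free recombinant MMP9 protease activity read by fluorescent substrate signal; active means inhibition seen as loss of fluorescence signal versus DMSO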
# Procedure, shortened: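 Inhibition was scored as loss of fluorescence signal against DMSO controls. The recombinant protease was exposed to chemicals for 1 hour before reading; initial testing used 25 uM in duplicate.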
# [17] = molecular target: mouse Estrogen Receptor alpha (Era), Esr1 (gene 13982) (UniProt P19785); test: NVS_NR_mERa: NovaScreen (NVS) Nuclear Receptor Binding Assay for mouse Estrogen Receptor alpha (Era) (AID 2283378);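 further: hit means loss of bound radioligand signal relative to DMSO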
# Procedure, shortened: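 Cell-free radioligand binding with extracted mouse Era protein; competitive displacement of radiolabelled ligand, read by filter-based scintillation counting 18 hours after dosing. Loss of signal versus DMSO baseline taken as binding; single screening concentration 25 uM, actives followed in concentration series.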
# [18] = molecular target: human Esterase Plasma (ES), BCHE (gene 590) (UniProt P06276); test: NVS_ENZ_hES: NovaScreen (NVS) Enzymatic Assay for human Esterase Plasma (ES) (AID 2283157)
# Procedure, shortened: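 Screening ran at 25 uM in duplicate, followed by singleton concentration series reaching 50 uM for actives. Human plasma protein, colorimetric detection, 0.25 h exposure, DMSO negative control.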
# Chain of zebrafish Thyroid Hormone Receptor alpha (TRa), thraa (gene 30670) (Q98867 whole entry, looked up, the tested form may be a part): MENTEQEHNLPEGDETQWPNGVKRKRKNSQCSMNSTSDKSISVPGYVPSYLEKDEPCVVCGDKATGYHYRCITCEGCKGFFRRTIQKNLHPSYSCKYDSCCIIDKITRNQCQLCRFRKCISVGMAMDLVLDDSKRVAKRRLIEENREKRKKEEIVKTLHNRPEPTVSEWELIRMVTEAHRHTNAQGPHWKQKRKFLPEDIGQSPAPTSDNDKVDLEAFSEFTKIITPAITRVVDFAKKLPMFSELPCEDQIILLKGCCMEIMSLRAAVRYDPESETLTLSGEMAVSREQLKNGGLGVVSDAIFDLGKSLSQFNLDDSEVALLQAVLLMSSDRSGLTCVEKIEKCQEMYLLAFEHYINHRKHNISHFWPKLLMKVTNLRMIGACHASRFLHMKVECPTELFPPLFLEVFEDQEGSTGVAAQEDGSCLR
# Chain of mouse Estrogen Receptor alpha (Era), Esr1 (gene 13982) (P19785 whole entry, looked up): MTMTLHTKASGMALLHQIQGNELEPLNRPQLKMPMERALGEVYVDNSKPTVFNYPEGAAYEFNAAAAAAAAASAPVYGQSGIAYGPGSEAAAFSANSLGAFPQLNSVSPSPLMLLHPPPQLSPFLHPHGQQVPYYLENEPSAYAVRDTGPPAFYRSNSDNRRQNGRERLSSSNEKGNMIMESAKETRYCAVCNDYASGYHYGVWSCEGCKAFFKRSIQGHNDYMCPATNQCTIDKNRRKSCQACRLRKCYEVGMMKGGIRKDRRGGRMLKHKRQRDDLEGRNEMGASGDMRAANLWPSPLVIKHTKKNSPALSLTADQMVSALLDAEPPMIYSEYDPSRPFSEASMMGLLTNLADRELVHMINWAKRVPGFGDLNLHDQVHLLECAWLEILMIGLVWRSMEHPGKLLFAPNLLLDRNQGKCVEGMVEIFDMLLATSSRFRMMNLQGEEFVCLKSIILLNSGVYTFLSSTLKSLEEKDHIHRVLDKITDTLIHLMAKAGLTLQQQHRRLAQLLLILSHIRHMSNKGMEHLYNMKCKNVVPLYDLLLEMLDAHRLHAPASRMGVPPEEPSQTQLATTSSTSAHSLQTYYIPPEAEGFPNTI
# Chain of human Matrix Metalloproteinase-9 (MMP9), MMP9 (gene 4318) (P14780 whole entry, looked up): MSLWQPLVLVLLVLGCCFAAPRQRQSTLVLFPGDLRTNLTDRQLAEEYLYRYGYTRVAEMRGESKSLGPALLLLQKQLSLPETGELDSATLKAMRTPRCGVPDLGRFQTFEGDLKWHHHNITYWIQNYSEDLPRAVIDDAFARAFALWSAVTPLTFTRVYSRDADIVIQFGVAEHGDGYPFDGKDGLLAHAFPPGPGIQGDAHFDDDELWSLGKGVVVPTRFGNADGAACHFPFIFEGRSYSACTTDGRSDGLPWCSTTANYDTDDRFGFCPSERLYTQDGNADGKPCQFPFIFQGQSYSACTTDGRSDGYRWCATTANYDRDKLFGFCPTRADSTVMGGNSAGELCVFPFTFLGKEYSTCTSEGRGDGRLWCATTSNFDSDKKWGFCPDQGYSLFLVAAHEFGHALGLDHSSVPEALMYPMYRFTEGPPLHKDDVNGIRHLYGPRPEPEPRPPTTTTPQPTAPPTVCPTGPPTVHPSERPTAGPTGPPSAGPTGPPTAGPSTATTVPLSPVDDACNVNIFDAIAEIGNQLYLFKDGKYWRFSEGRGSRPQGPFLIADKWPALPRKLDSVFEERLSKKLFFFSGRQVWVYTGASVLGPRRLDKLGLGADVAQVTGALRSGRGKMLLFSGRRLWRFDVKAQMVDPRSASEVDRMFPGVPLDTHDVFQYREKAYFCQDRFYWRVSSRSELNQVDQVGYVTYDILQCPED
# Chain of human Esterase Plasma (ES), BCHE (gene 590) (P06276 whole entry, looked up): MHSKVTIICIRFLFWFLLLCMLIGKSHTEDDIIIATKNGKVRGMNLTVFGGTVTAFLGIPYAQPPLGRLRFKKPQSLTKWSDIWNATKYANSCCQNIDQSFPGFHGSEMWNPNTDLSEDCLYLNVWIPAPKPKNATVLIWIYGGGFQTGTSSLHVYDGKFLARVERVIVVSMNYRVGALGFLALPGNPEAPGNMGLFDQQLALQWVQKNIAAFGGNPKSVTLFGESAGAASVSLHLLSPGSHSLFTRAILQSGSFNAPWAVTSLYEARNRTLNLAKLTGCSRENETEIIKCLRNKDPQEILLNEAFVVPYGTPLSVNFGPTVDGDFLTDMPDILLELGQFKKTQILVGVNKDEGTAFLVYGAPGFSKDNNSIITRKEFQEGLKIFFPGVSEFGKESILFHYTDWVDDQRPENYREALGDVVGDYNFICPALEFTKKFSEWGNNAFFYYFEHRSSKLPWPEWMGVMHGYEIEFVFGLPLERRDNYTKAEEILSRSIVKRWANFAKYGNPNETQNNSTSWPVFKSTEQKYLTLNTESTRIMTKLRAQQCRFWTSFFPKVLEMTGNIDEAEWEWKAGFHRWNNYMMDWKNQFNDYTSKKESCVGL
# Chain of Nuclear receptor subfamily 1 group I member 2 (Mus musculus) (O54915 whole entry, looked up, the tested form may be a part): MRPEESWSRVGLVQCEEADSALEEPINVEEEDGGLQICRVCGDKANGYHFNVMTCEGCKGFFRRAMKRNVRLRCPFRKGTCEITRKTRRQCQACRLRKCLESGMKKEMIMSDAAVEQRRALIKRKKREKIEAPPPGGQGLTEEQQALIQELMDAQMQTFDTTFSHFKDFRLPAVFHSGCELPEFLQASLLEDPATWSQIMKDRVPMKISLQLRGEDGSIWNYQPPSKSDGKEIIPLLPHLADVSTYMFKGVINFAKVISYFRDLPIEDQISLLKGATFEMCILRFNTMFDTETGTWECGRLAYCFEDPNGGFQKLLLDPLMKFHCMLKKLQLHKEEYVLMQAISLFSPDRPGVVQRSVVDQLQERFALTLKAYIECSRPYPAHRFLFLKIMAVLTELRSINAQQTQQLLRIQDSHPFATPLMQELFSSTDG
# Chain of PGR (gene 5241) (P06401 whole entry, looked up): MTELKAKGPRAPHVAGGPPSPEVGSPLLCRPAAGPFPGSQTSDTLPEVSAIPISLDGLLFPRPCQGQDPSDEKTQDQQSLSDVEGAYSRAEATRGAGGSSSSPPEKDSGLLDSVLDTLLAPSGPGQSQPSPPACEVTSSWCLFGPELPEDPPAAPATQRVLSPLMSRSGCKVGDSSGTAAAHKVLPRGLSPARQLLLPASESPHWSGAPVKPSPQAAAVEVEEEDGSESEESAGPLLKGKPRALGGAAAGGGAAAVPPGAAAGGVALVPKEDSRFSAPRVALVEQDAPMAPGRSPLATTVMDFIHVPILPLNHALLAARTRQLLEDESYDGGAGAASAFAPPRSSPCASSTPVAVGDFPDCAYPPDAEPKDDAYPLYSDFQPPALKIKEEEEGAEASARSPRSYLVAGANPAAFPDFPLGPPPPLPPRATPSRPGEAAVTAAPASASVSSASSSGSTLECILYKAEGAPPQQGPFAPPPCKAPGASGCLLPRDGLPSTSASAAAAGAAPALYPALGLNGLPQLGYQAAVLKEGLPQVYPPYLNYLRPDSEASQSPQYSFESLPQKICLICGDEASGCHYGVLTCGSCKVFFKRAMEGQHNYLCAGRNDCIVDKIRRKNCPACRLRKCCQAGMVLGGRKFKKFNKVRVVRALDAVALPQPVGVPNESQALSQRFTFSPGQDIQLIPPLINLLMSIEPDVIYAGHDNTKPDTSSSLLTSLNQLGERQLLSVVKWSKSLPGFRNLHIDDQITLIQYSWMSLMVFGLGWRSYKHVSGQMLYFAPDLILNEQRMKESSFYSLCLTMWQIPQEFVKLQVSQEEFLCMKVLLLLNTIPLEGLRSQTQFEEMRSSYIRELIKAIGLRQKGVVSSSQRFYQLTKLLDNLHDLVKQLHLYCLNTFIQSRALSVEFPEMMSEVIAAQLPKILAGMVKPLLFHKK
# Chain of human Neurokinin, NK2 Receptor, TACR2 (gene 6865) (P21452 whole entry, looked up): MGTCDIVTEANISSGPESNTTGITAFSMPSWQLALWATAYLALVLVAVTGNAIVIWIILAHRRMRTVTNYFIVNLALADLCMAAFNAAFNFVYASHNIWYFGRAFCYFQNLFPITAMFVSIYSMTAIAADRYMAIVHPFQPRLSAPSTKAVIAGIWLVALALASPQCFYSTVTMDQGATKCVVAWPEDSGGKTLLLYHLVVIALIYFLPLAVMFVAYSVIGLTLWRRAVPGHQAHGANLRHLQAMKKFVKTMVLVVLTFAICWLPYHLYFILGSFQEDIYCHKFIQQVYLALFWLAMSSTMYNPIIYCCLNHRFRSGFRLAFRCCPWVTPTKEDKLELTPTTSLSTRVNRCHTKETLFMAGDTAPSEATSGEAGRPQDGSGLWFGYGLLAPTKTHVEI
# Chain of D(1A) dopamine receptor (Homo sapiens) (P21728 whole entry, looked up): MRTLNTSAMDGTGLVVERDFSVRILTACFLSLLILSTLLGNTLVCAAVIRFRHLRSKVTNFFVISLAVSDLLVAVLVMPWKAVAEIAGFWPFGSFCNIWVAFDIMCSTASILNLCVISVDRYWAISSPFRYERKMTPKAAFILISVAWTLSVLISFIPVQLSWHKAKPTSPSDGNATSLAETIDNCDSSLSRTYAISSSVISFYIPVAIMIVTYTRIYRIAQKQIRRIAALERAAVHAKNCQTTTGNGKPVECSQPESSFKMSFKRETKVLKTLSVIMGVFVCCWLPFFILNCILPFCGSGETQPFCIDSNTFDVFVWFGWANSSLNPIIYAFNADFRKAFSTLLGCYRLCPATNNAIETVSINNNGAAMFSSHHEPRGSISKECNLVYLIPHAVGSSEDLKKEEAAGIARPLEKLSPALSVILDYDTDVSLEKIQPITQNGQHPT
# Chain of human Opioid Receptor Mu (Opiate Mu), OPRM1 (gene 4988) (P35372 whole entry, looked up): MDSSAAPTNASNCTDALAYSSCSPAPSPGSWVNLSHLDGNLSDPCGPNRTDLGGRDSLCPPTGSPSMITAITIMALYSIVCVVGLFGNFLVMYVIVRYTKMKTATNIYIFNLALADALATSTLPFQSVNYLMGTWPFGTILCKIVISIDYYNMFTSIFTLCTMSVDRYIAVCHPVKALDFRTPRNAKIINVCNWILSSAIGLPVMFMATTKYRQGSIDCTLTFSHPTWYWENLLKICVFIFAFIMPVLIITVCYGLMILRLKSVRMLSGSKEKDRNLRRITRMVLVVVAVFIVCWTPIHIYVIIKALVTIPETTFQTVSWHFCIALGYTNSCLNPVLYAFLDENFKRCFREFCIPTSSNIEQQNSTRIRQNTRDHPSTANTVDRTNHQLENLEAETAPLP
smiles,measurement,setting,value
CC(=O)c1cc2c(cc1C)C(C)(C)C(C)CC2(C)C (stereo not given),AC50,[1],1.8 µM (active)
same,outcome,[2],inactive
same,outcome,[3],inactive
same,outcome,[4],inactive
same,outcome,[5],inactive
same,outcome,[6],inactive
same,outcome,[7],inactive
same,outcome,[8],inactive
same,outcome,[9],inactive
same,outcome,SRD5A2 (gene 6716),inactive
CCc1cc(C)cc(CC)c1-c1c(OC(=O)C(C)(C)C)n2n(c1=O)CCOCC2,AC50,[10],6.11 µM (active)
same,outcome,[11],inactive
C=COCCCl,outcome,PGR (gene 5241),inactive
O=C1C=CC(=O)C=C1,AC50,[12],12.8 µM (active)
same,AC50,[13],0.927 µM (active)
same,AC50,[14],9.86 µM (active)
same,outcome,[15],inactive
CCC[N+](=O)[O-],AC50,[16],6.06 µM (active)
O=C(O)c1cc[c]([Hg][Cl])cc1,outcome,[17],inactive
COC(C)(C)CCC[C@H](C)C/C=C/C(C)=C/C(=O)OC(C)C,AC50,[18],16.5 µM (active)
